PubChem BioAssay (NCI)
Compounds without any hit were thinned out: in the full panel of roughly 83,000, 20% have a hit.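 Growth was measured after 48 h exposure to one concentration of compound in 96-well plates. Values under 10 count as active.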 Calls of active or inactive are those of the source.

Tests used:
Assay in all cases: NCI-60 one-dose screen, 48 h (100 = growth as untreated, 0 = no growth, -100 = all killed)
Details in all cases: 10 µM unless noted
SR leukemia = test system: SR leukemia
RPMI-8226 leukemia = test system: RPMI-8226 leukemia
OVCAR-8 ovarian = test system: OVCAR-8 ovarian
OVCAR-5 ovarian = test system: OVCAR-5 ovarian
OVCAR-4 ovarian = test system: OVCAR-4 ovarian
SK-OV-3 ovarian = test system: SK-OV-3 ovarian
IGROV1 ovarian = test system: IGROV1 ovarian
OVCAR-3 ovarian = test system: OVCAR-3 ovarian
HS 578T breast = test system: HS 578T breast
NCI/ADR-RES ovarian = test system: NCI/ADR-RES ovarian

Measured: growth

CCN(CC)c1ccc(/C=N/NC(=O)CSc2nc3ccccc3c(=O)n2Cc2ccc(S(N)(=O)=O)cc2)c(O)c1
inactive: SR leukemia 10.4% | RPMI-8226 leukemia 17.1% | OVCAR-8 ovarian 20.4% | OVCAR-5 ovarian 45% | OVCAR-4 ovarian 12.6% | SK-OV-3 ovarian 21.6% | IGROV1 ovarian 26.4% | OVCAR-3 ovarian 15% | HS 578T breast 63% | NCI/ADR-RES ovarian 87.2%

O=C(C1CCC1)N1N=C(c2ccc(-n3ccc(C(F)(F)F)n3)cc2)CC1c1ccc[nH]1 (stereo not given)
inactive: SR leukemia 81.9% | RPMI-8226 leukemia 63.2% | OVCAR-8 ovarian 95.4% | OVCAR-5 ovarian 94.8% | OVCAR-4 ovarian 112% | SK-OV-3 ovarian 133% | IGROV1 ovarian 99.6% | OVCAR-3 ovarian 107% | HS 578T breast 101% | NCI/ADR-RES ovarian 95.5%

O=C(c1nc2ccccc2[nH]1)C1C(c2ccc(Cl)cc2)C2CC3CCCC[C@H]3N2[C@@]12C(=O)Nc1cc(Cl)ccc12 (stereo not given in full)
inactive: SR leukemia 39% | RPMI-8226 leukemia 16.8% | OVCAR-8 ovarian 61.3% | OVCAR-5 ovarian 56% | OVCAR-4 ovarian 24.4% | SK-OV-3 ovarian 71.4% | IGROV1 ovarian 32% | OVCAR-3 ovarian 35% | HS 578T breast 73.2% | NCI/ADR-RES ovarian 50.5%

COc1cc(/C=C2\COc3ccc(-c4ccccc4)cc3C2=O)cc(OC)c1
inactive: SR leukemia 58.5% | OVCAR-8 ovarian 56.2% | OVCAR-5 ovarian 106% | OVCAR-4 ovarian 63.8% | SK-OV-3 ovarian 108% | IGROV1 ovarian 90.8% | OVCAR-3 ovarian 69% | HS 578T breast 92.9% | NCI/ADR-RES ovarian 61%
active: RPMI-8226 leukemia 3.36%

CC1(C)CC(=O)C2=C(C1)N(c1ccc(F)cc1F)C(N)=C(C#N)C2c1cc(Br)ccc1F (stereo not given)
inactive: SR leukemia 31% | RPMI-8226 leukemia 80.6% | OVCAR-8 ovarian 86.7% | OVCAR-5 ovarian 107% | OVCAR-4 ovarian 83.1% | SK-OV-3 ovarian 131% | IGROV1 ovarian 94.3% | OVCAR-3 ovarian 99.7% | HS 578T breast 105% | NCI/ADR-RES ovarian 85.7%

C=C(C)[C@@H]1CC[C@]2(CN)CC[C@]3(C)[C@H](CC[C@@H]4[C@@]5(C)CCCNC(C)(C)[C@@H]5CC[C@]43C)[C@@H]12
inactive: SK-OV-3 ovarian 86.1%
active: SR leukemia -38.7% | RPMI-8226 leukemia -43.8% | OVCAR-8 ovarian -59.6% | OVCAR-5 ovarian -23% | OVCAR-4 ovarian -70.9% | IGROV1 ovarian -81.9% | OVCAR-3 ovarian -85.8% | HS 578T breast -42.3% | NCI/ADR-RES ovarian -52%

CC1=C(C(=O)/C=C/c2ccc(N(C)C)cc2)C(c2ccccc2)NC(=S)N1 (stereo not given)
inactive: SR leukemia 96.8% | RPMI-8226 leukemia 101% | OVCAR-8 ovarian 102% | OVCAR-5 ovarian 102% | OVCAR-4 ovarian 107% | SK-OV-3 ovarian 111% | IGROV1 ovarian 98.9% | OVCAR-3 ovarian 109% | HS 578T breast 98.2% | NCI/ADR-RES ovarian 100%

Cc1ccc(NC(=O)Cc2ccc(/C=C/C(=O)c3ncc[nH]3)cc2)cc1
active: SR leukemia 7.24% | RPMI-8226 leukemia -11.4% | OVCAR-8 ovarian 8.42%
inactive: OVCAR-5 ovarian 64.2% | OVCAR-4 ovarian 58% | SK-OV-3 ovarian 84.4% | IGROV1 ovarian 57.6% | OVCAR-3 ovarian 15.3% | HS 578T breast 42.9% | NCI/ADR-RES ovarian 38.3%

O=C(CCN1CCCC1)Nc1ccc2c(NCc3ccccc3)c3ccccc3nc2c1
active: SR leukemia -14.8% | RPMI-8226 leukemia -35.3% | OVCAR-8 ovarian 4.52% | OVCAR-4 ovarian -13.8% | SK-OV-3 ovarian -10.9% | IGROV1 ovarian 3.89% | OVCAR-3 ovarian -33.4% | HS 578T breast -10.7%
inactive: OVCAR-5 ovarian 14.8% | NCI/ADR-RES ovarian 72.5%

COc1ccc(/C=C(\C#N)n2nc3cccc(F)c3n2)cc1
inactive: SR leukemia 82.4% | RPMI-8226 leukemia 102% | OVCAR-8 ovarian 100% | OVCAR-5 ovarian 108% | OVCAR-4 ovarian 101% | SK-OV-3 ovarian 108% | IGROV1 ovarian 96.8% | OVCAR-3 ovarian 109% | HS 578T breast 104% | NCI/ADR-RES ovarian 104%

Oc1ccc(C(c2ccc(O)cc2)c2ccc(Br)cn2)cc1
inactive: SR leukemia 104% | RPMI-8226 leukemia 119% | OVCAR-5 ovarian 78.4% | SK-OV-3 ovarian 65.4% | IGROV1 ovarian 11.8%
active: OVCAR-8 ovarian 2.17% | OVCAR-4 ovarian -38.1% | OVCAR-3 ovarian -37.4% | HS 578T breast -35.6% | NCI/ADR-RES ovarian -38.7%

CCOc1ccc(/C=N/Nc2cc(C)nc3ccc(Br)cc23)cc1
active: SR leukemia 2.09%
inactive: RPMI-8226 leukemia 71.4% | OVCAR-8 ovarian 90.6% | OVCAR-5 ovarian 89.2% | OVCAR-4 ovarian 91.8% | SK-OV-3 ovarian 90.8% | IGROV1 ovarian 96.2% | OVCAR-3 ovarian 105% | HS 578T breast 101% | NCI/ADR-RES ovarian 81.8%

CCCCCN1C=C/C(=C\C(=O)N2CCCc3ccccc32)c2ccccc21
inactive: SR leukemia 61.6% | RPMI-8226 leukemia 43.9% | OVCAR-8 ovarian 89.3% | OVCAR-5 ovarian 99.8% | OVCAR-4 ovarian 75.2% | SK-OV-3 ovarian 95% | IGROV1 ovarian 77.9% | OVCAR-3 ovarian 84.5% | HS 578T breast 94.8% | NCI/ADR-RES ovarian 107%

C/C(=N\NC(=O)CSc1nc2ccccc2c(=O)n1Cc1ccc(S(N)(=O)=O)cc1)c1ccc(F)cc1
inactive: SR leukemia 100% | RPMI-8226 leukemia 112% | OVCAR-8 ovarian 101% | OVCAR-5 ovarian 96.4% | OVCAR-4 ovarian 99.8% | SK-OV-3 ovarian 111% | IGROV1 ovarian 106% | OVCAR-3 ovarian 115% | HS 578T breast 102% | NCI/ADR-RES ovarian 104%

COc1cc2cc(CN3CCN(c4nccc(-c5ccc6ccccc6c5)n4)CC3)c(=O)[nH]c2cc1OC
inactive: RPMI-8226 leukemia 61.2% | OVCAR-8 ovarian 28.9% | OVCAR-5 ovarian 102% | OVCAR-4 ovarian 53.4% | SK-OV-3 ovarian 99.6% | IGROV1 ovarian 92% | OVCAR-3 ovarian 39% | HS 578T breast 95.4% | NCI/ADR-RES ovarian 85.9%
active: SR leukemia -23.1%

C=C1C(=O)O[C@H]2[C@H]1CC/C(COC(=O)NCC(C)c1ccc(CC(C)C)cc1)=C\CC[C@@]1(C)O[C@@H]21 (stereo not given in full)
active: SR leukemia -2.59% | RPMI-8226 leukemia -35.7% | OVCAR-8 ovarian -51% | OVCAR-4 ovarian -43.8% | IGROV1 ovarian -69.5% | OVCAR-3 ovarian -85.5%
inactive: OVCAR-5 ovarian 62.4% | SK-OV-3 ovarian 100% | HS 578T breast 16% | NCI/ADR-RES ovarian 28.6%

O=C(Cc1ccc(/C=C/C(=O)c2nccs2)cc1)Nc1ccccc1
active: SR leukemia 2.31%
inactive: RPMI-8226 leukemia 67% | OVCAR-8 ovarian 90.5% | OVCAR-5 ovarian 99.9% | OVCAR-4 ovarian 97.2% | SK-OV-3 ovarian 112% | IGROV1 ovarian 91.7% | OVCAR-3 ovarian 88.9% | HS 578T breast 88.5% | NCI/ADR-RES ovarian 101%

Cc1ccc(NC(=O)c2cc(-c3nc4ccccc4s3)c(=O)n(NS(=O)(=O)c3ccc(Cl)cc3)c2N)cc1
inactive: SR leukemia 95% | RPMI-8226 leukemia 94.6% | OVCAR-8 ovarian 103% | OVCAR-5 ovarian 110% | OVCAR-4 ovarian 103% | SK-OV-3 ovarian 108% | IGROV1 ovarian 99.7% | OVCAR-3 ovarian 103% | HS 578T breast 104% | NCI/ADR-RES ovarian 105%

C/C(=N\NC(=O)CSc1nc2ccccc2c(=O)n1CCc1ccc(S(N)(=O)=O)cc1)c1ccccn1
inactive: SR leukemia 22.8% | RPMI-8226 leukemia 30.9% | OVCAR-8 ovarian 22.8% | OVCAR-5 ovarian 39.8% | OVCAR-4 ovarian 19.5% | SK-OV-3 ovarian 20.8% | IGROV1 ovarian 45.5% | OVCAR-3 ovarian 12.5% | HS 578T breast 73.7% | NCI/ADR-RES ovarian 74.4%

O=C(NO)c1ccc(-n2nc(-c3ccccc3)c3ccccc32)cc1
active: OVCAR-3 ovarian 1%
inactive: SR leukemia 22.8% | RPMI-8226 leukemia 32.6% | OVCAR-8 ovarian 32.6% | OVCAR-5 ovarian 63.8% | OVCAR-4 ovarian 19.2% | SK-OV-3 ovarian 58.7% | IGROV1 ovarian 44.9% | HS 578T breast 55.5% | NCI/ADR-RES ovarian 22.7%

COc1cc(F)c(/C=C/c2cc(/C=C/c3cc(OC)c(OC)cc3F)on2)cc1OC
inactive: SR leukemia 46.9% | RPMI-8226 leukemia 68.2% | OVCAR-8 ovarian 87.1% | OVCAR-5 ovarian 97.6% | OVCAR-4 ovarian 101% | SK-OV-3 ovarian 105% | IGROV1 ovarian 79.5% | OVCAR-3 ovarian 36.1% | HS 578T breast 89.2% | NCI/ADR-RES ovarian 89.3%

CCOC(=O)C1=C(CCl)NC(=O)NC1c1ccc2c(c1)OCO2 (stereo not given)
inactive: SR leukemia 28% | RPMI-8226 leukemia 15.3% | OVCAR-8 ovarian 45.7% | OVCAR-5 ovarian 24.6% | OVCAR-4 ovarian 32.5% | SK-OV-3 ovarian 81.8% | IGROV1 ovarian 37.2% | OVCAR-3 ovarian 24.8% | HS 578T breast 71.9% | NCI/ADR-RES ovarian 58.6%

CC(C)(C)c1cc(/C=N/NC(=O)c2ccccc2NC(=O)c2cccs2)c(O)c(C(C)(C)C)c1
active: SR leukemia -27.2% | OVCAR-4 ovarian -34.6% | OVCAR-3 ovarian 6.92%
inactive: RPMI-8226 leukemia 32.5% | OVCAR-8 ovarian 10.1% | OVCAR-5 ovarian 67.7% | SK-OV-3 ovarian 31.8% | IGROV1 ovarian 36.3% | HS 578T breast 71.5% | NCI/ADR-RES ovarian 18.8%

CCCC/C=N/NC(=S)NCc1ccccc1
inactive: SR leukemia 95% | RPMI-8226 leukemia 97.6% | OVCAR-8 ovarian 97.5% | OVCAR-5 ovarian 92.7% | OVCAR-4 ovarian 96.3% | SK-OV-3 ovarian 88.9% | IGROV1 ovarian 110% | OVCAR-3 ovarian 104% | HS 578T breast 95% | NCI/ADR-RES ovarian 104%

CCCOc1ccc(/C=N/Nc2cc(C)nc3ccc(Cl)cc23)cc1
active: SR leukemia -35.5% | RPMI-8226 leukemia -20.2% | OVCAR-8 ovarian -44.6% | OVCAR-3 ovarian -27.5%
inactive: OVCAR-5 ovarian 96.3% | OVCAR-4 ovarian 48.5% | SK-OV-3 ovarian 89.1% | IGROV1 ovarian 42.1% | HS 578T breast 89% | NCI/ADR-RES ovarian 82.4%

COc1cc2oc(-c3cccc(C(=O)Nc4ccc(Cl)cc4)c3)cc(=O)c2c(O)c1OC
active: OVCAR-4 ovarian -30.4% | HS 578T breast 6.66%
inactive: SR leukemia 65.1% | RPMI-8226 leukemia 70% | OVCAR-8 ovarian 16.3% | OVCAR-5 ovarian 79.1% | SK-OV-3 ovarian 58.3% | IGROV1 ovarian 54% | OVCAR-3 ovarian 30.4% | NCI/ADR-RES ovarian 37.3%

COc1ccc(C(=O)C2C(C#N)C(C#N)C3c4ccccc4C=CN23)cc1 (stereo not given)
active: OVCAR-8 ovarian -4.32%
inactive: SR leukemia 105% | RPMI-8226 leukemia 73.1% | OVCAR-5 ovarian 101% | OVCAR-4 ovarian 62.9% | SK-OV-3 ovarian 93.6% | IGROV1 ovarian 81% | OVCAR-3 ovarian 92.2% | HS 578T breast 95.1% | NCI/ADR-RES ovarian 87.9%
